Giardia killer: kills Giardia lamblia. Giardia lamblia trophozoite viability. activity change, % at 7.66 µM, hits read low. 340,000 tested, 0.15% active. AID 540267; in the data active = activity change below about -80%;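 note: parasites exposed to compound for two days anaerobically before the ATP read; % is set by controls: 0 for no effect and ±100 for the full control effect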
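Giardia trophozoites, 100 cells per well, were exposed to compounds for 48 hrs at 37 deg C under anaerobic conditions; viability was then read as ATP content by bioluminescence after 15-30 min at room temperature.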
RXFP1 antagonist: blocks the human relaxin receptor RXFP1; Q9HBX9; HEK293-RXFP1, relaxin-stimulated cAMP HTRF, 30 min; stronger effect = lower value; activity change, negative = inhibition, % at 57.5 µM; 350,000 tested, 0.59% active;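 active = activity change of -60% or lower, but not beyond a set lower limit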; note: % is set by controls: 0 for no effect and ±100 for the full control effect
RXFP1 agonist: agonists of human relaxin receptor RXFP1; AID 2676; 370,000 tested, 0.3% active; Q9HBX9; HEK293T-RXFP1 cAMP TR-FRET, 30 min; response scale: percent of porcine relaxin response, buffer zero; Potency, µM (top dose mostly 57.5 µM), without a hit: at the highest dose activation, hits mostly activators; note: potency is the fitted concentration of half-maximal effect; % is set by controls: 0 for no effect and ±100 for the full control effect; nearly all actives have a fitted effect of over 60% in size
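Agonist response is measured as cAMP accumulation in an RXFP1-transfected HEK293T line under PDE4 inhibition. Values are scaled between buffer-only and 29 nM porcine relaxin, and EC50s come from standard Hill equation fits.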
BRCA1 expr act: BRCA1 expression activation; MCF7-BRCA1-FFLuc reporter, luminescence, 48 h; response scale: scaled: vehicle 0%, 10 µM genistein 100%; Potency, µM (titrated, usually from 46.1 µM), for the others: top-dose activation, most hits filed as activators; 380,000 tested, 1.1% active; AID 624202; note: potency is the fitted concentration of half-maximal effect; nearly all actives have a fitted effect of over 80% in size
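Quantitative HTS in MCF7 cells stably reporting BRCA1 expression via firefly luciferase. Compound treatment lasts 48 h at 37 °C in phenol-red free MEM. Activation is expressed relative to genistein at 10 microM and DMSO.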
IL2 activator: activates IL-2 in a cell-based reporter assay | IL-2 activation reporter assay, cell-based qHTS; stimulated with anti-CD3/CD4/CD28 beads; in transgenic mouse T cells | activation, % (series mostly up to about 46 µM) | 360,000 tested, 0.065% active | AID 652025; in the data active = activation above about 50%; note: 0% is about no effect
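Quantitative HTS in unstimulated transgenic mouse T cells, with memory T cells as non-tolerant control and PMA/ionomycin as tolerance-bypass control. Compound pretreatment lasted 60 minutes before 18 h bead stimulation; EGFP/DsRed fluorescence read.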
NPSR antag: blocks cAMP signaling of the human neuropeptide S receptor | Q6W5P4 | CHO-NPSR cells, cAMP TR-FRET, antagonist mode | Potency, µM (highest dose often 38.3 µM), inactives show top-dose activity change, negative = inhibition, usual class: inhibitors | 220,000 tested, 1% active | AID 1461; note: potency is the fitted concentration of half-maximal effect; % is set by controls: 0 for no effect and ±100 for the full control effect; nearly all actives have a fitted effect of over 50% in size
Target sequence (Q6W5P4 whole entry, looked up): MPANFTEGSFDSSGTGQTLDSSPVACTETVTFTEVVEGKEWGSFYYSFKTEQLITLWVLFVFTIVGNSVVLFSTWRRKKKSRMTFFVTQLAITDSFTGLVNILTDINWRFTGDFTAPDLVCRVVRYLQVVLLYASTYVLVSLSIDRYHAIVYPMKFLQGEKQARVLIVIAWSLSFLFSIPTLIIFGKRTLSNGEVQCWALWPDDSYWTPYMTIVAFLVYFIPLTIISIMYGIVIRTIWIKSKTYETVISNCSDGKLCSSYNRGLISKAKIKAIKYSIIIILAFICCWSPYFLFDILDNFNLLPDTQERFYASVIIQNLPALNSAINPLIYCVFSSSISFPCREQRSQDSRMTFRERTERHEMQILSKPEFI
The depositor's hits bear a star; ? = inconclusive; · = no result given; [ ] = another dose, or the depositor's remark. Rows were chosen to be rich in hits. Some 1.9% of all compounds tested hit in one or more screens of this group. Unless noted, calls come from the whole dose curve; as a rule, active = well fitted curve in the direction sought with a large enough effect; inconclusive = small, poorly fitted or top-dose-only effect, or another doubt; inactive = no such curve, though single readings can be large; an effect the other way counts as inactive or inconclusive.

SMILES | Giardia killer | RXFP1 antagonist | RXFP1 agonist | BRCA1 expr act | IL2 activator | NPSR antag
CC(C)(C)c1ccc(S(=O)(=O)CCc2ccccn2)cc1 | -8.2 | 0.5 | -0.7% | 14.1µM* | -0.4 | -9.9%[46.1 µM]
Cc1nnc(NC(=O)c2nc(S(=O)(=O)Cc3ccccc3)ncc2Cl)s1 | -18.2 | -6.2 | 2.1% | -49.0% | -4.8 | ·
CCN1CCCC1CNC(=O)c1ccc2c(c1)N(Cc1cccc(Cl)c1)C(=O)c1ccccc1S2(=O)=O (configuration not stated) | 4.8 | -25.2 | -2.5% | -41.0% | -0.7 | ·
O=C(Nc1ccc(N2CCCC2)c(Cl)c1)c1ccc([N+](=O)[O-])o1 | ? | -8.1 | -0.5% | -92.0% | -4.2 | 7.94µM*
O=C(Cc1ccccc1)N1CCc2ccccc21 | 3.1 | -12.9 | -0.8% | ? | -2.5 | 6.0%[46.1 µM]
CCOc1ccc(CC(=O)NCCc2sc3nc(-c4ccc(OC)cc4)nn3c2C)cc1 | · | 15.7 | 2.2% | · | · | ·
Nc1nc2[nH]cc(CCc3ccc(C(=O)N[C@@H](CCC(=O)O)C(=O)O)cc3)c2c(=O)[nH]1 | · | · | · | 0.0% | · | ·
O=C(CCCOc1ccccc1)Nc1nc2ccccc2[nH]1 | -2.8 | 3.5 | 0.4% | 6.31µM* | 0.2 | -2.3%
Cc1ccc(CSc2nnc(Nc3ccc(C)cc3)s2)cc1 | 0.1 | -20.5 | -0.4% | -1.3% | -1.9 | -12.6%[46.1 µM]
C1=CN2CC=Cc3cc(/C=C/c4ccnc5ccccc45)cc(c32)C1 | · | · | · | -50.7% | · | ·
CC1(C)S[C@@H]2[C@H](NC(=O)Cc3ccccc3)C(=O)N2[C@H]1C(=O)O (tested in a mixture with another compound) | · | 10.9 | · | · | · | ·
COc1ccc(-n2nc(C(=O)NCC(=O)NCCCN3CCOCC3)c3ccccc3c2=O)cc1OC | 14.0 | 11.5 | 14.1µM* | 0.0% | 4.6 | ·
CC(Sc1ccc2c(c1)OCCO2)C(=O)Nc1ccc2c(c1)OCO2 (configuration not stated) | -5.8 | -21.7 | 0.0% | 4.6% | -2.0 | -7.5%[46.1 µM]
O=C(Nc1nnc(SCc2ccccc2)s1)c1cc2c(s1)CCCC2 | -25.8 | -3.8 | 9.0% | 33.3% | 2.0 | 6.6%[46.1 µM]
CC(C)/C(C=O)=C(/NC1CCCCC1)c1ccccc1 | 17.3 | -63.0* | · | -1.7% | 1.1 | ·
Oc1ccc(-c2nnc(SCC3CCCCC3)o2)cc1 | -11.8 | 1.7 | 0.5% | 6.31µM* | -4.1 | ?
N/C(=N\OC(=O)c1ccccc1Cl)c1ccc(Cl)cc1 | 12.0 | -4.7 | 0.3% | 55.8% | 13.8 | 4.4%[46.1 µM]
CSc1ccc(C2c3[nH]c4ccccc4c3CCN2C(=O)CCC2CCCC2)cc1 (configuration not stated) | · | -9.6 | -0.4% | · | · | ·
COC(=O)c1cnc(SCc2ccc(Cl)cc2)n1C | 26.6 | -12.9 | 2.1% | 11.2µM* | -0.4 | -23.3%
CCC1CCCCN1C(=O)c1ccc([N+](=O)[O-])o1 (configuration not stated) | -97.0* | -0.1 | -0.6% | -24.3% | -0.5 | ·
CC(=O)c1ccc(NC(=O)CSc2nnc(-c3ccco3)c(-c3ccco3)n2)cc1 | 20.4 | -71.4* | -2.7% | -3.3% | -0.6 | 1.7%
CCOC(=O)c1ccc(NC(=O)CCCc2nc(-c3ccccc3Cl)no2)cc1 | · | -22.4 | 0.4% | · | · | ·
O=C(O)c1ccc(N2C(=O)/C(=C/c3ccc(-c4ccc([N+](=O)[O-])cc4)o3)C=C2c2ccccc2)cc1 | -23.3 | 2.2 | 2.9% | -3.5% | -5.5 | 10µM*
O=C(CCc1ccccc1)N(Cc1cccnc1)c1nc2c(F)cc(F)cc2s1 | · | -86.0* | 0.4% | · | · | ·
CCOc1ccc(N/C(C)=C/C(=O)c2ccc3c(c2)OCCO3)cc1 | 5.2 | 2.9 | 5.6% | 4.47µM* | 1.0 | 33.0%
SMILES | Giardia killer | RXFP1 antagonist | RXFP1 agonist | BRCA1 expr act | IL2 activator | NPSR antag
COc1ccc(CCNC(=O)c2ccc3c(c2)N(Cc2ccc(F)cc2)C(=O)CS3)cc1OC | · | ? | 2.3% | · | · | ·
CCOC(=O)c1ccc(NC(=O)CN(C)S(=O)(=O)c2ccc(OC)cc2)cc1 | -15.5 | -14.7 | -0.3% | 4.2% | 69.6* | 4.9%[46.1 µM]
Cc1ccc(NC(=O)C2=C(c3ccccc3)S(=O)(=O)CCS2(=O)=O)cc1 | -15.8 | ? | -4.6% | -7.8% | -3.1 | 10µM*
CCOc1cc(/C=N/Nc2nc(N3CCCC3)nc(N3CCCC3)n2)ccc1O | 13.4 | -7.3 | -4.5% | -21.7% | -0.1 | 12.6µM*
O/N=C/c1ccc(OCc2ccccc2)c(Cl)c1 | -18.5 | 13.6 | 3.9% | 10µM* | -3.2 | -1.4%
CCc1ccc(CN(C)C(=O)c2cc(COc3ccc(OC)cc3Cl)on2)nc1 | 8.8 | -10.7 | 0.7% | 8.91µM* | -3.9 | ·
COC(=O)[C@@H](Cc1c[nH]c2ccccc12)NC(=O)c1ccc2c(c1)OCO2 | 9.0 | -0.5 | 2.0% | 3.55µM* | -2.3 | ·
Cc1nn(-c2ccccc2)c2c1cc1c(=O)n(C)c(=O)nc-1n2-c1cccc(Cl)c1 | · | · | 9.9% | -12.1% | · | ·
Cc1ccc(C(=O)NCC(=O)N(C)Cc2ccccc2C)s1 | · | -1.3 | · | 11.2µM* | 0.4 | ·
CN(Cc1ccccc1)c1ccc(/C=C/c2sc3ccccc3[n+]2C)cc1 | · | · | · | -60.8% | · | ·
Cc1ccc(CCn2c3c(c4cc(Cl)ccc42)CN(C)CC3)cn1 | · | -16.0 | · | · | · | ·
C/C(=N/NC(=O)c1ccc2c(c1)OCO2)c1cccc([N+](=O)[O-])c1 | -5.2 | 5.6 | 1.4% | 5.01µM* | -0.7 | ·
CCN(CC)CCCNC(=O)c1ccc2c(c1)N(Cc1c(F)cccc1Cl)C(=O)c1ccccc1S2 | · | · | 1.5% | -24.8% | · | ·
CCOc1ccc(CC(=O)Nc2nnc3n2CCS3)cc1 | · | · | -3.8% | 7.6% | · | ·
O=C(CNC(=O)C1CCCCC1)OCC(=O)c1ccc(-c2ccccc2)cc1 | -2.2 | · | · | 8.1% | · | ·
O=C(NC1CCCCC1)c1cnn2c1NC(=C1CC1)C=C2C(F)F | 7.1 | · | · | -12.3% | · | ·
Brc1cccc[n+]1Cc1ccc(C[n+]2ccccc2Br)cc1 | · | · | · | 10.1% | · | ·
COc1ccc(N2CCN(CCCNC(=O)c3c(C)nn(-c4ccc(F)cc4)c3-n3cccc3)CC2)cc1 | · | · | -2.6% | -19.7% | · | ·
Cc1ccc(-c2nc(N3CCN(S(=O)(=O)c4ccc(F)cc4)CC3)c3ccc(Cl)cc3n2)cc1 | -12.0 | · | · | -9.7% | · | ·
COc1ccccc1N=Nc1nc(-c2ccccc2)c(-c2ccccc2)[nH]1 | 7.6 | 2.1 | 0.1% | -69.5% | -2.4 | 12.6µM*
Oc1c(C=Nc2ccccc2)sc(=S)n1Cc1ccccc1 | -8.2 | -27.4 | -1.1% | 0.0% | 71.4* | -42.3%
